Several values for one entry are separate records, joined by “and”; a condition that tells them apart may be missing. Equal entries are not always repeated. Out of some 360,000 compounds screened, about 650 (0.18%) were called active. No stated cut-off is given here; in the data, active means activation above about 30%; inactive means the rest. The list comes from a sample in which actives are over-represented; it also holds similar structures and randomly drawn compounds.
The compounds below were run against Thyrotropin-releasing hormone receptor (Homo sapiens) (UniProt P34981) (assay: qHTS for Small Molecule Agonists and Allosteric Enhancers of Human TRH Receptor: Primary Screen for Agonists.). Details: TRHR cells, calcium flux fluo-8, FDSS agonist mode; at 2 µM; active compounds read high.
Thyrotropin-releasing hormone receptor (Homo sapiens), sequence (P34981 whole entry, looked up): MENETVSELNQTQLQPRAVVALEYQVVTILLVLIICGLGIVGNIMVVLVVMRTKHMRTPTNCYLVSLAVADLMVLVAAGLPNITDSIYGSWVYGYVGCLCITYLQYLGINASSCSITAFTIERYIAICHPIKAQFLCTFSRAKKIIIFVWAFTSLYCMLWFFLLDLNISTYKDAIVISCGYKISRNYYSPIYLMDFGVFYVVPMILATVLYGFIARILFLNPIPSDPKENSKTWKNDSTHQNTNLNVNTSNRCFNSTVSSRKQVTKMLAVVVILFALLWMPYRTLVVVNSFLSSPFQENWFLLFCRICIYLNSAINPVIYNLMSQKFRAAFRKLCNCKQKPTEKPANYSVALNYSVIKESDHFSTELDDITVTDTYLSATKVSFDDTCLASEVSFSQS
Excerpt: NIH Chemical Genomics Center [NCGC] NIH Molecular Libraries Probe Centers Network [MLPCN] MLPCN Grant: MH089816-01 Assay Submitter (PI): Marvin Gershengorn This project aims to identify small drug-like molecules that activate (agonists) the thyrotropin releasing hormone (TRH) receptor (TRHR) or enhance its TRH-stimulated activity (allosteric enhancers). TRHR, a drug-accessible cell surface receptor expressed in specific brain regions, and its ligand TRH have been implicated in several central nervous system disorders, including depression and anxiety. Small molecule TRHR agonists or allosteric enhancers that are metabolically stable and able to cross the blood-brain barrier might serve as probes to elucidate the roles of brain TRH receptors in animal models, and might be valuable as lead compounds for the development of drugs to treat patients with central nervous system disorders. Upon TRHR-Gq activation in TRHR cells, intracellular calcium is released from stores in the endoplasmic reticulum. […] This primary screen measures compound-induced activation of calcium release.
For the HTS assay freshly prepared cells are plated at a density of 2000/well in 3 ul of complete DMEM medium containing 10% serum in 1536-well plates and cultured over night at 37 C in a humidified incubator with 5% CO2. The next day, 2 ul of a no wash calcium dye (ABD Bioquest) was added to the cells and plates were incubated at room temperature for 1 hour. For the assay, assay plates were loaded into the FDSS kinetic plate reader. A 10 cycle (1 second/cycle) baseline measurement is taken and then the FDSS online 1536 pintool delivers 23 nl of compound library (as well as TRH controls) to the plate. The plate is measured for kinetically at 1 cycle/sec for 180 seconds and is considered to be the agonist portion of the assay (eg, compounds which activate a positive calcium response during this portion are flagged as potential agonists). Following the 180 second read, 1 ul of either an EC20 (positive modulation assay) is delivered by an onboard pipette head. Measurements are taken kinetically for an additional 180 seconds. TRHR FDSS Screening Protocol 1. Reagent, 3 uL 2000 cells/well 1536 TC treated Black plate in media containing 10% FCS 2. Time, 18 hours, 33.5C 5% CO2 (cells grown at 37C) 3. Reagent, 2 uL ABD fluo-8 Ca dye 4. Time, 30 min-1.5hrs hours, Room temp (6 plates/batch) 5. Detector, EX 480/EM 530C, FDSS 10 cycles baseline (1sec/cycle) 6. Compound, 23 nL of stock solution from library 7. Detector, EX 480/EM 530C, FDSS […] (1sec/cycle) Agonist mode 8. Compound, 1 ul EC20 of TRH made up in HEPES HBSS, 10 nM final 9. Detector, EX 480/EM 530C, FDSS 100 cycles (1sec/cycle) Potentiator mode
Further: 0% is about no effect.

activation, active:
CN(C)c1ccc(/C=C2\NC(=S)N(Cc3ccccc3)C2=O)cc1 94.7%, Cc1ccc(CNC(=O)c2cccc3c2C(=O)c2ccc(N4CCC(C)CC4)cc2S3(=O)=O)cc1 86.3%, NC(=O)c1ccc(NC(=O)COC(=O)c2c3c(nc4ccccc24)/C(=C\c2ccc4c(c2)OCO4)CCC3)cc1 50.8%, O=C1NC(=O)C2C1C(c1ccc([N+](=O)[O-])cc1)=NN2Cc1ccccc1 (stereo unspecified) 34%, COc1cccc(C(=O)c2sc3nc(-c4ccccc4)cc(C(F)(F)F)c3c2N)c1 106%, CN(c1ccccc1)c1ccc(/C=c2\s/c(=C(/C#N)C(=O)C(C)(C)C)n(Cc3ccco3)c2=O)cc1 40.8%, CCCCCCc1cc2cc(-c3nnc(-c4ccccc4)o3)c(=O)oc2cc1O 185%, CN1C(=O)c2cccc3c(N)ccc(c23)C1=O 152%, C=CCC1=C/C(=C\c2c(N)n3nc(CC(=O)N4CCOCC4)sc3nc2=O)C=C(OC)C1=O 162%, CCN(CC)c1ccc2oc(=O)c(C)nc2c1 100%, COc1cc(/C=C(\C#N)c2nc3c(s2)CC(C)CC3)ccc1O (stereo unspecified) 38.3%

activation, inactive:
CNC(=O)c1ccc(-c2nc(CN3CCc4ccccc43)c(C)o2)cc1 -1.17%, CCc1ccccc1NC(=O)CCOc1ccccc1 0.744% and -1.55%, CC1CCCN(c2cc3c(cc2F)c(=O)c(S(=O)(=O)c2cccc(Cl)c2)cn3Cc2ccccc2)C1 (stereo unspecified) 0.542%, CCOC(=O)c1ccc2[nH]c3c(c2c1)CCCC3NC=O (stereo unspecified) 0.37%, CCOc1cc(/C=C(\C#N)C(=O)Nc2ccccc2C)ccc1OCc1cc(=O)n2nc(CC)sc2n1 -1.33%, COc1cccc(-c2ccc3c(c2)S(=O)(=O)c2cccc(C(=O)O)c2C3=O)c1OC 0.018%, Cc1ccc(C)n1-c1nnc(N2CCC(C(=O)NCc3ccc(F)cc3)CC2)s1 -0.123%, CCOC(=O)CNC(=O)c1cc2c(=O)n3cccc(C)c3nc2s1 -0.701%, COc1ccc(-c2cc(C(=O)NCc3cc(OC)c(OC)c(OC)c3)[nH]n2)cc1 -0.734%, CCOc1ccc(NC(=O)c2cnn(-c3ccccc3)c2-n2cccc2)cc1 -2.32%, O=C(C1=C(O)C(=O)N(c2ncccn2)C1c1cccs1)c1ccco1 (stereo unspecified) 1.88%, CCOc1cc(/C=C(/C#N)c2ccc(Cl)cc2)cc(Cl)c1OCC(=O)O -0.184%, Cc1cccc(NC(=O)N2CCC(CN3CCc4ccccc4C3)CC2)c1C -0.238%, CC(NC(=O)CCc1cn(Cc2ccccc2Cl)c2ccccc12)c1ccccc1 (stereo unspecified) 0.58%, Cc1ccccc1Cn1nc(C)c(NC(=O)c2cc(-c3ccc(F)cc3)on2)c1C -0.526%, COc1ccc(OCCCn2cccc2/C=C2/C(=N)N3OC(C)=CC3=NC2=O)cc1 -0.544%, NC(=O)c1ccc(NC(=O)COC(=O)C(Cc2ccccc2)NC(=O)c2ccccc2)cc1 (stereo unspecified) -0.12%, C/C(=C/c1ccccc1)C(=O)N1CCN(c2ccccc2)CC1 -0.0779%, Cc1ccccc1CNC(=O)C1CCCN(S(=O)(=O)N(C)c2ccc(F)cc2)C1 (stereo unspecified) -0.334%, Cc1cccc(N2CCN(c3c(CN4CCCC4)c(=O)oc4ccccc34)CC2)c1C 0.139%, COc1cccc(N2CCN(C(=O)CCCCCn3c(=O)[nH]c4ccccc4c3=O)CC2)c1 -0.437%, CCOC(=O)c1c(S(=O)(=O)N2CCCC(C(=O)NCc3ccc(F)cc3)C2)c(C)n(CC)c1C (stereo unspecified) -0.483%, O=C1C(F)N([S+](=O)([O-])c2ccc3c(c2)OCCO3)CCN1[S+](=O)([O-])c1c(F)cccc1F (stereo unspecified) 0.239%, O=C(Nc1ccc(O)c(-c2nc3ccccc3o2)c1)c1ccc(-c2cccc(Cl)c2)o1 0.235%, CCOC(=O)c1nnn(CC(=O)NC(=O)Nc2ccccc2F)c1C(=O)OCC 1.07%, Cc1cc2c(s1)c1cnn(Cc3c(F)cccc3Cl)c(=O)c1n2C -0.043%, N#Cc1nc(Nc2cc(F)cc(Cl)c2)nc(NC2CCCC2)n1 1.3%, O=C(Nc1ccc(OC(F)(F)F)cc1)c1cc2c(=O)n3ccccc3nc2s1 0.583%, N#Cc1nc(Nc2cccc(Cl)c2)nc(NC2CCCC2)n1 -2.51%, Cc1ccc(S(=O)(=O)c2cn(Cc3ccccc3)c3cc(N4CCCC4)c(F)cc3c2=O)c(C)c1 0.661%, O=C1CC(c2nnc(Cc3ccc(Cl)cc3)o2)CN1c1ccccc1 (stereo unspecified) -0.928%, O=C(CNC(=O)c1ccc(Cl)cc1Cl)OC(C(=O)Nc1cc(C(F)(F)F)ccc1Cl)c1ccccc1 (stereo unspecified) -0.435%, CCOC(=O)c1cc(-c2ccc(OC)c(S(=O)(=O)Nc3ccc(OC)cc3OC)c2)on1 1.19%, Cc1ccc2cccc(NC(=O)C(C)Oc3ccc(C)c(C)c3)c2n1 (stereo unspecified) 0.214%, CCc1ccccc1NC(=O)c1sc2nc3c(cc2c1N)CN(Cc1ccccc1)CC3 0.215%, COc1ccc(CNC(=O)Cn2nnc(-c3ccccc3F)n2)cc1 -0.359%, COc1ccccc1NC(=O)CSc1oc(-c2ccco2)nc1S(=O)(=O)c1ccc(Br)cc1 -0.526%, O=C1CCN(Cc2ccc([N+](=O)[O-])cc2)CCN1[C@H](CO)Cc1ccccc1 1.11%, Cc1cccc(C(=O)NCc2nnc(SC(C)C(=O)Nc3nnc(C)s3)n2C)c1 (stereo unspecified) -0.0214%, Cc1ccc2nc(/C(C#N)=C/c3ccccc3F)[nH]c2c1 1.62%, O=C(NCCCO)C(=O)Nc1c2c(nn1-c1ccc(F)cc1)CSC2 -1.01%, CC1=C(c2ccc(F)cc2)S(=O)(=O)N=C1N1CCC(C(=O)NCCc2ccccc2C)CC1 0.06%, Cc1nn(-c2ccc(N3CCCCC3)nn2)c(C)c1CCC(=O)NCc1ccc(F)cc1 -0.372%, CCOc1cc(C2C(C(=O)OC)=C(C)NC3=C2C(=O)c2ccccc23)ccc1O (stereo unspecified) 0.256%, CCCNC(=O)C(CC)n1nc(CC)n2c(cc3oc(C)cc32)c1=O (stereo unspecified) 0.892%, CCOc1ccc(C2C(=O)N(C3CCCCC3)CC(=O)N2CCC2=CCCCC2)cc1OC (stereo unspecified) 0.439%, O=S(=O)(c1ccc2c(c1)OCCO2)N1CCN(S(=O)(=O)c2cc(F)ccc2F)CC1 -0.372%, CCC(=O)N1c2ccccc2CC1C(=O)N1CCN(c2cccc(OC)c2)CC1 (stereo unspecified) -0.304%, COc1ccc(CCNC(=O)CCCCn2c(=O)c3ccccc3n(Cc3ccccc3)c2=O)cc1OC -0.65%, Cc1ccc(-n2nc(C)c3c(C)cc(=O)n(CC(=O)Nc4ccc(C(C)C)cc4)c32)cc1 -0.803%, Cc1ccc(S(=O)(=O)N2CCCc3cc(NS(=O)(=O)c4cc(C)ccc4C)ccc32)cc1 -0.123%, Cc1ccc(C)c(Cn2c(=O)n(CCC(=O)NCc3ccc4c(c3)OCO4)c(=O)c3sccc32)c1 -0.659%, COc1cc(Br)cc2cc(S(=O)(=O)c3ccccc3)c(=O)oc12 0.456%, CCCNC(=O)c1ccc2c(c1)ncn2-c1ccc(C)cc1C -0.34%, COc1cccc(CNC(=O)Cc2csc3nc(-c4ccccc4)cn23)c1 -0.21%, CCc1ccc(-n2nnc(-c3nc(-c4ccccc4)no3)c2C)cc1 0.119%, COc1ccc(C(=O)Nc2nonc2-c2ccc(OC)c(OC)c2)cc1Cl -1.06%, CCOC(=O)c1cc2cc(C)ccc2[nH]1 0.835%, CCc1ccc2oc(-c3ccc(C)c(NC(=O)/C=C/c4ccco4)c3)nc2c1 -0.323%, CC(C)CNc1ncnc2c1nnn2C -0.593%, Cc1ccc(S(=O)(=O)NC(N)=NCCC[C@@H](NC(=O)CNC(=O)c2ccccc2)C(=O)Nc2cc(C(F)(F)F)ccc2Cl)cc1 -1.22%, Cc1cccc(C)c1-n1ncc(C(=O)NCCCN2CCCCC2)c1C1CCN(C(=O)OC(C)(C)C)CC1 0.838%, Cc1ccc2nc(-c3ccc(C)c(NC(=O)Cc4ccccc4)c3)oc2c1 -0.54%, COCCn1c(CCC(=O)Nc2cc(C)ccc2C)nc2cccnc21 -1.95%, CCOc1cccc(CC(=O)N2CCc3c([nH]c4ccccc34)C2c2ccc(OC)cc2)c1OCC (stereo unspecified) 0.0175%, CN1CCOc2cc(S(=O)(=O)N3CCN(S(=O)(=O)c4c(F)cccc4F)CC3)cnc21 -0.448%, CCC(C)Nc1oc(-c2ccc(COc3ccc(Cl)cc3)o2)nc1C#N (stereo unspecified) 0.327%, COc1ccccc1N1CCN(S(=O)(=O)CCNC(=O)COc2ccc(F)cc2)CC1 -0.566%, CCOc1ccccc1NC(=O)Cn1c(=O)n(Cc2ccco2)c(=O)c2sc3ccccc3c21 -0.0246%, Cc1ccc(CNC(=O)c2ccccc2CCc2ccccc2)cc1 0.513%, O=C(Cn1nc(Cc2cccnc2)c2ccccc2c1=O)N1CCN(c2ccccc2F)CC1 -1.92%, CCOc1ccc(/C=C(\C#N)c2nc3ccccc3c(=O)[nH]2)cc1OC 2.27%, CN(C)c1ccc(C(=O)NCC(=O)OC(C(=O)Nc2cc(C(F)(F)F)ccc2Cl)c2ccccc2)cc1 (stereo unspecified) 0.138%, COc1ccc(CCNC(=O)Cn2c(=O)n(-c3ccccc3)c(=O)c3c(C)c(C)sc32)cc1OC -1.42%, COc1ccc(-c2nc(Cn3c(=O)cc(C)c4c(C)nn(-c5ccccc5)c43)c(C)o2)cc1OC -0.897%
